The supplement of paper PMC10127200
Structures can show the parent of a compound that is named as a salt.

Assays:
Experiment in all cases: Euclidean distance of Cell Painting phenotypic profile (signed KS, 77 features) to DMSO centroid (dimensionless distance); 5 or 10 uM (library dependent); higher = stronger phenotypic change vs DMSO (phenoactivity)
Conditions in all cases: 48 h
[1] = system: 786-O
Summary of the method: (§1)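 Phenoactivity is computed as Euclidean distance to the median vehicle profile. The profiles, drawn from 77 Harmony features scored as signed Kolmogorov-Smirnov statistics versus same-plate vehicle wells, were corrected for plate position, correlation-weighted and replicate-averaged at the top dose. Stained cells were imaged confocally at 20X (9 fields/well) after 48 h with library compounds at 10 or 5 uM, 0.1% DMSO final, in five cancer lines and a healthy fibroblast line.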

[2] = system: A549
Summary of the method: as §1

[3] = system: DU145
Summary of the method: as §1

[4] = system: FB
Summary of the method: as §1

[5] = system: HEPG2
Summary of the method: as §1

[6] = system: OVCAR4
Summary of the method: as §1

Row | SMILES | Euclidean distance [1] | Euclidean distance [2] | Euclidean distance [3] | Euclidean distance [4] | Euclidean distance [5] | Euclidean distance [6]
1 | CCOc1ccccc1OCCN[C@H](C)Cc1ccc(OC)c(S(N)(=O)=O)c1 [Tamsulosin] | 1.91 | 1.28 | 1.73 | 1.01 | 1.38 | 1.6
2 | CCCCC(F)(F)[C@@]1(O)CC[C@H]2[C@@H](CC(=O)[C@@H]2CCCCCCC(=O)O)O1 [Lubiprostone] | 1.06 | 1.09 | 1.21 | 1.29 | 0.966 | 1.1
3 | CN[C@@H]1[C@@H](O)[C@@H](O[C@@H]2[C@@H](O)[C@H](O[C@H]3OC(CN)=CC[C@H]3N)[C@@H](N)C[C@H]2N)OC[C@]1(C)O [Sisomicin sulfate] | 1.2 | 1.53 | 0.985 | 0.996 | 0.672 | 1.05
4 | CN1C(N)=N[C@](C)(c2cc(NC(=O)c3ccc(F)cn3)ccc2F)CS1(=O)=O [Verubecestat (MK-8931)] | 0.523 | 0.58 | 0.609 | 0.675 | 0.509 | 0.924
5 | CN1CCN(CCCN2c3ccccc3Sc3ccc(Cl)cc32)CC1 [Prochlorperazine dimaleate salt] | 1.84 | 2.24 | 1.63 | 2.19 | 2.85 | 1.67
6 | Cc1[nH]nc2ccc(-c3cncc(OC[C@@H](N)Cc4ccccc4)c3)cc12 | 4.66 | 4.28 | 3.94 | 5.02 | 3.37 | 5.52
7 | C[C@H]1[C@H](C)CC[C@]2(C(=O)O)CC[C@]3(C)C(=CC[C@@H]4[C@@]5(C)C[C@@H](O)[C@H](O)[C@@](C)(CO)[C@@H]5CC[C@]43C)[C@H]12 [Asiatic Acid] | 0.996 | 0.839 | 1.11 | 1.04 | 1.24 | 0.885
8 | CCC(=O)NC[C@@H]1C[C@H]1c1cccc2c1CCO2 [Tasimelteon] | 1.21 | 1.04 | 0.924 | 1.26 | 0.397 | 1.28
9 | COc1ccc(F)c(F)c1C(=O)c1cnc(NC2CCN(S(C)(=O)=O)CC2)nc1N | 2.79 | 3.51 | 2.68 | 2.58 | 3.18 | 4.31
10 | CCc1oc2ccccc2c1C(=O)c1cc(Br)c(O)c(Br)c1 [Benzbromarone] | 0.882 | 0.749 | 0.48 | 1.01 | 0.723 | 1.14
11 | CC(C(=O)O)c1cccc(C(=O)c2ccccc2)c1 (stereo not given) [Ketoprofen] | 1.28 | 0.765 | 2.29 | 0.989 | 0.77 | 1.42
12 | CNCCC=C1c2ccccc2CCc2ccccc21 [Nortriptyline hydrochloride] | 1.69 | 1.13 | 1.37 | 1.82 | 1.8 | 1.69
13 | CO[C@@]1(NC(=O)C(C(=O)O)c2ccc(O)cc2)C(=O)N2C(C(=O)O)=C(CSc3nnnn3C)CO[C@@H]21 (stereo not given in full) [Latamoxef sodium] | 1.53 | 0.777 | 1.09 | 0.907 | 0.797 | 1.39
14 | COc1ccc(Cc2cnc(N)nc2N)cc1OC [Diaveridine] | 0.784 | 1.57 | 1.59 | 1.23 | 0.387 | 1.42
15 | Nc1ncnc2c1ncn2[C@@H]1O[C@H](CO)[C@@H](O)[C@@H]1O [Vidarabine monohydrate] | 0.895 | 1.22 | 0.966 | 0.665 | 1.66 | 1.18
16 | Cn1c(Cn2ccc(C(F)(F)F)c(Oc3cc(Cl)cc(C#N)c3)c2=O)n[nH]c1=O [Doravirine (MK-1439)] | 1.23 | 0.8 | 1.11 | 1.13 | 0.593 | 0.914
17 | COc1ccc(-c2ccc3cc(C(=O)O)ccc3c2)cc1C12CC3CC(CC(C3)C1)C2 [Adapalene] | 1.76 | 2.58 | 1.39 | 2.18 | 1.73 | 2.03
18 | CCCc1nc(C(C)(C)O)c(C(=O)OCc2oc(=O)oc2C)n1Cc1ccc(-c2ccccc2-c2nnn[nH]2)cc1 [Olmesartan Medoxomil] | 2.78 | 2.49 | 2.38 | 3.38 | 3.32 | 3.28
19 | N#CC[C@H](C1CCCC1)n1cc(-c2ncnc3[nH]ccc23)cn1 [Ruxolitinib Phosphate] | 1.96 | 1.67 | 1.41 | 1.39 | 1.1 | 1.26
20 | Nc1cccc2c1CN(C1CCC(=O)NC1=O)C2=O (stereo not given) [Lenalidomide (CC-5013)] | 1.74 | 1.2 | 0.79 | 1.03 | 0.639 | 1.15
21 | COCCCN1CCC(NC(=O)c2cc(Cl)c(N)c3c2OCC3)CC1 [Prucalopride Succinat] | 0.911 | 0.777 | 0.699 | 0.581 | 0.684 | 0.827
22 | CO[C@@]1(NC(=O)Cc2cccs2)C(=O)N2C(C(=O)O)=C(COC(N)=O)CS[C@@H]21 [Cefoxitin] | 0.82 | 0.39 | 0.617 | 0.482 | 0.307 | 1.03
23 | FC(F)(c1ccc2ncccc2c1)c1nnc2ccc(-c3ccncc3)nn12 | 1.6 | 0.84 | 2.54 | 0.717 | 1.24 | 1.2

Row | SMILES | Euclidean distance [1] | Euclidean distance [2] | Euclidean distance [3] | Euclidean distance [4] | Euclidean distance [5] | Euclidean distance [6]
24 | CC(=O)Oc1ccc(C(c2ccc(OC(C)=O)cc2)c2ccccn2)cc1 [Bisacodyl] | 1.2 | 1.2 | 0.531 | 3.08 | 0.712 | 1.41
25 | CC(C)(CO)[C@@H](O)C(=O)NCCC(=O)O [D-Pantothenic acid] | 1.36 | 0.696 | 0.734 | 1.08 | 0.485 | 1.11
26 | N=C(N)N/N=C/c1c(Cl)cccc1Cl [Guanabenz Acetate] | 1.25 | 1.29 | 1.12 | 0.609 | 0.842 | 1.77
27 | CCc1c2c(nc3ccc(O)cc13)-c1cc3c(c(=O)n1C2)COC(=O)[C@]3(O)CC | 4.4 | 4.38 | 3.48 | 4.61 | 3.55 | 3.46
28 | C#C[C@]1(O)CC[C@H]2[C@@H]3CCC4=CC(=O)CC[C@@H]4[C@H]3CC[C@@]21C [Norethindrone] | 1 | 0.864 | 0.791 | 1.2 | 0.575 | 1.29
29 | COc1ccc2[nH]cc(CCNC(C)=O)c2c1 [Melatonin] | 0.969 | 0.391 | 0.808 | 0.749 | 0.681 | 0.982
30 | OB1OCc2cc(F)ccc21 [Tavaborole (AN-2690)] | 0.735 | 0.76 | 0.961 | 1.16 | 0.354 | 0.974
31 | CCOCc1nc2c(N)nc3ccccc3c2n1CC(C)(C)O [Resiquimod] | 1.35 | 1.05 | 1.47 | 0.954 | 0.587 | 1.19
32 | COCCCN1CCC(NC(=O)c2cc(Cl)c(N)c3c2OCC3)CC1 [Prucalopride Succinate] | 0.846 | 1.22 | 1.04 | 1.4 | 0.733 | 1.47
33 | CCCN1CCCC[C@H]1C(=O)Nc1c(C)cccc1C [Ropivacaine HCl] | 0.76 | 0.477 | 0.895 | 0.646 | 0.469 | 1.39
34 | Cc1cc(C(=O)Nc2nc3cccc(Cl)c3n2[C@@H]2CCCCN(C(=O)/C=C/CN(C)C)C2)ccn1 [Nazartinib (EGF816. NVS-816)] | 1.87 | 1.93 | 1.67 | 3.18 | 2.99 | 1.9
35 | CCn1c(=O)c2c(nc(/C=C/c3ccc(OC)c(OC)c3)n2C)n(CC)c1=O [Istradefylline] | 1.47 | 1.5 | 0.734 | 1.18 | 0.77 | 1.44
36 | CCCC(=O)O[C@]1(C(=O)CO)CC[C@H]2[C@@H]3CCC4=CC(=O)CC[C@]4(C)[C@H]3[C@@H](O)C[C@@]21C [Hydrocortisone butyrate] | 1.21 | 2.18 | 1.87 | 1.7 | 1.87 | 2.45
37 | C=CC[N+]1([C@H]2C[C@H]3[C@@H]4CC[C@H]5C[C@H](O)[C@@H](N6CCOCC6)C[C@]5(C)[C@H]4CC[C@]3(C)[C@H]2OC(C)=O)CCCC1 [Rocuronium Bromide] | 1.59 | 1.12 | 1.92 | 1.08 | 0.685 | 1.25
38 | CC(C)c1cc(-c2n[nH]c(=O)n2-c2ccc3c(ccn3C)c2)c(O)cc1O [Ganetespib (STA-9090)] | 3.55 | 2.86 | 4.37 | 2.43 | 3.34 | 2.93
39 | C[C@H](O)C(=O)Nc1c(I)c(C(=O)NC(CO)CO)c(I)c(C(=O)NC(CO)CO)c1I [Iopamidol] | 0.656 | 0.571 | 0.699 | 1.06 | 0.734 | 1.33
40 | Cc1cccc(-c2[nH]ncc2-c2ccc3ncccc3n2)n1 | 0.773 | 0.733 | 0.91 | 1.15 | 0.71 | 0.807
41 | Cc1cc(C)nc(O)n1.O=C(Nc1ccc([N+](=O)[O-])cc1)Nc1ccc([N+](=O)[O-])cc1 [Nicarbazin] | 1.37 | 1.24 | 0.953 | 1.62 | 0.833 | 1.15
42 | NS(=O)(=O)c1cc(Cl)c(Cl)c(S(N)(=O)=O)c1 [Dichlorphenamide] | 0.93 | 0.762 | 0.774 | 0.872 | 0.87 | 1.01
43 | COc1ccc(Cn2ccc3ccc(C(=O)NO)cc32)cc1 | 1.83 | 1.18 | 1.25 | 2.16 | 1.5 | 0.415
44 | CCN(CC)C(=O)Nc1ccc(OCC(O)CNC(C)(C)C)c(C(C)=O)c1 (stereo not given) [Celiprolol hydrochloride] | 0.816 | 0.829 | 1.41 | 1.17 | 0.422 | 1.24
45 | C[C@H]1C[C@@H]2[C@H]([C@@H](O)C[C@@]3(C)[C@H]2CC[C@]3(O)C(=O)CO)[C@@]2(C)C=CC(=O)C=C12 [Methylprednisolone] | 1.37 | 1.96 | 1.76 | 1.79 | 2.31 | 2.07
